The target of experiment [1] is DNA polymerase III PolC-type (Bacillus subtilis (strain 168)) (UniProt P13267). Nature of the experiment: qHTS Validation Assay for the Inhibitors of DNA Replication in Gram-Positive Bacteria (AID 485295).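 Also: reconstituted holoenzyme with PolC plus beta clamp SSB and primase; PicoGreen fluorescence of double-stranded DNA made on primed circular M13 template; 0% = DMSO wells and -100% = EDTA-quenched background wells.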 The conditions noted are these: Gram-positive bacterial DNA replication assay; series mostly up to 57.1 µM. Summed up: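 First, compound is mixed with the reconstituted replication complex and held at room temperature. Next, circular single-stranded M13Gori with nucleotides starts synthesis. Finally, PicoGreen in EDTA halts the reaction and stains double-stranded product for fluorescence reading.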
A general note: qHTS replaces the single test concentration by a dilution series.

The target in experiment [2] is Tumor susceptibility gene 101 protein (Homo sapiens) (UniProt Q99816). Description: qHTS Validation Assay for Iinhibitors of HIV-1 Budding by Blocking the Interaction of PTAP/TSG101 (AID 485342; calls by dose curve; also: 0% is about no effect). The conditions noted are these: TSG101-PTAP binding, fluorescence polarization, 4-point titration; series mostly up to 115 µM. The procedure, abridged:
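Binding of a FITC-tagged PTAP-motif peptide (50 nM) to the Tsg101 binding domain (10 uM) is monitored by fluorescence polarization. Compounds are pin-delivered before peptide addition, and incubation runs 20 min at room temperature.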

A short description of experiment [3]: qHTS Validation Assay to Find Inhibitors of Chronic Active B-Cell Receptor Signaling (AID 485345; active = well fitted curve in the direction sought with a large enough effect in the main read-out, with a control signal flat, not every such curve was filed as active;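 also: 0% = untreated basal cells and 100% = 10 µM MG-132 proteasome inhibitor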). As to conditions: ABC-DLBCL cells, chronic BCR signaling reporter, CBG luciferase; series mostly up to 46.1 µM. Summed up: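 TMD8 ABC-DLBCL cells with dox-inducible green luciferase–IκBα fusion and red native luciferase; compounds 46 uM–3 nM, 4 h at 37C with doxycycline in 0.5% FBS IMDM. Green/red ratio normalized to basal and 10 uM MG-132.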

For experiment [4], the target named is Beta-2 adrenergic receptor (Homo sapiens) (UniProt P07550). Description: qHTS validation assay of beta-arrestin-biased ligands of beta2-adrenergic receptor (AID 485366). Also: 0% is about no effect. The conditions noted are these: cell-based beta-arrestin recruitment to ADRB2, qHTS; series mostly up to 46.1 µM. Summed up: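 Tango cells expressing recombinant beta2-AR and beta-arrestin with tTA-driven luciferase, in DMEM with 1% FBS. Compounds were titrated up to 46 microM for 18 hr at 37 degrees C. Luminescence was read 15 min after substrate; curves were fitted and class-assigned.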

The target in experiment [5] is Thioredoxin reductase 1, cytoplasmic (Rattus norvegicus) (UniProt O89049). Nature of the experiment: qHTS Assay for Substrates of Mammalian Selenoprotein Thioredoxin Reductase 1 (TrxR1) (AID 488772).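 Also: NADPH fluorescence in the first read after selenite addition and not the 8 min delta; 0% is about no effect; a drop in NADPH fluorescence below the no-compound background marks a TrxR1 substrate.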 The conditions noted are these: purified TrxR1, NADPH consumption substrate assay; series mostly up to 57.1 µM. Summed up: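 Quantitative HTS in Tris-HCl buffer at pH 7.5 with EDTA and Tween-20, using rat TrxR1, 400 uM NADPH and 400 uM selenite (final). A fall in initial NADPH fluorescence relative to background marked substrate behaviour.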

Experiment [6] shares this target. Nature of the experiment: qHTS Assay for Inhibitors of Mammalian Selenoprotein Thioredoxin Reductase 1 (TrxR1) (AID 488773).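 Also: drop in NADPH fluorescence over an 8 min run after selenite addition; % is scaled to controls: 0 for no effect and ±100 for the full control effect; nearly all actives have a fitted effect of over 40% in size.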 As to conditions: purified TrxR1 enzyme activity; series mostly up to 57.1 µM. The procedure, abridged:
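Steps: enzyme (90 nM) plus NADPH (400 uM final), 5 min at ~22 deg C; compound added, 15 min; selenite (400 uM final) added; fluorescence followed for 8 min. Concentration-response curves derived from the normalized delta values.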

Experiment [7] concerns the target Flap endonuclease 1 (Homo sapiens) (UniProt P39748). Description: qHTS Validation Assay for the Inhibitors of Human Flap endonuclease 1 (FEN1) (AID 488816). Also: % is scaled to controls: 0 for no effect and ±100 for the full control effect. As to conditions: FEN1 nuclease activity, fluorogenic DNA substrate; series mostly up to 57.1 µM. Summed up: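 FEN1, dispensed as a 10 nM reagent, was preincubated with pin-transferred compounds for 15 min at room temperature before substrate was added (50 nM final). Plates were read at 0 and 15 min, and a four-parameter Hill equation was fitted to the concentration-response data.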

For experiment [8], the target named is M-phase phosphoprotein 8 (Homo sapiens) (UniProt Q99549). Nature of the experiment: qHTS Validation Assay for Inhibitors for MPP8 Chromodomain Interactions with Methylated Histone Tails (AID 488949).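 Also: 50 nM MPP8 with 50 nM peptide preformed then compounds added for 30 min; AlphaScreen signal from MPP8 chromodomain bound to biotinylated H3K9me3 peptide; top concentration of the series differs between compounds; % is scaled to controls: 0 for no effect and ±100 for the full control effect; nearly all actives have a fitted effect of over 55% in size.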 As to conditions: AlphaScreen MPP8 binding to H3K9me3 peptide; series mostly up to 57.1 µM. Summed up:
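50 nM MPP8 + 50 nM b-H3K9me3 peptide, PBS pH 7.4/0.01% Tween-20, 30 min RT; + cpd 30 min RT; + AlphaScreen donor/Ni-chelate acceptor beads 10 ug/mL final, 30 min dark; luminescence read.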

In experiment [9] the target is Chromobox protein homolog 1 (Homo sapiens) (UniProt P83916). Description: qHTS Validation Assay for Inhibitors of HP1-beta Chromodomain Interactions with Methylated Histone Tails (AID 488953).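 Also: loss of AlphaScreen luminescence from HP1-beta binding biotinylated H3K9me3 peptide; % is scaled to controls: 0 for no effect and ±100 for the full control effect; nearly all actives have a fitted effect of over 50% in size.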 As to conditions: HP1-beta chromodomain / methylated histone peptide binding assay; series mostly up to 114 µM. Summed up:
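HP1-beta (50 nM) preformed 30 min with biotinylated H3(1-18)K9me3 peptide (50 nM) in PBS pH 7.4, 0.01% Tween-20. Compounds added for 30 min at room temperature. Complex disruption read by AlphaScreen with streptavidin donor/nickel chelate acceptor beads (10 ug/mL each).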

For experiment [10], the target named is Methanococcus maripaludis chaperonin (MmCpn) (UniProt Q6LX38). Nature of the experiment: High-Throughput Screening for Modulators of Cytosolic Chaperonin Activity: MmCpn Primary Screen (AID 488978).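 Also: 50 nM MmCpn enzyme hydrolysing 30 µM ATP at 37 °C; 0% is about no effect.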 As to conditions: Purified MmCpn ATPase activity, ADP HTRF detection, 10 min; series mostly up to 76.9 µM. The procedure, abridged:
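Steps: chaperonin 50 nM final; add compound, 5 min RT; start with ATP, 30 uM final; hold 10 min at 37C; add ADP Transcreener HTRF reagent, 5 min; read ex 320, em 590 and 665 nm.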

The target of experiment [11] is D(1A) dopamine receptor (Homo sapiens) (UniProt P21728). Nature of the experiment: HTS Assay for Allosteric Agonists of the Human D1 Dopamine Receptor: Primary Screen for Agonists (AID 488981). Also: 0% is about no effect. The conditions noted are these: Inducible HEK293 T-REx D1 cells, calcium-flux fluorescence, 180 s kinetic; series mostly up to 41.8 µM. The procedure, abridged: (§1)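 Tetracycline-induced HEK293 T-REx cells force-coupled to calcium signalling were incubated overnight at 30 C and dye-loaded at room temperature. Calcium flux over 180 s after compound addition flagged agonists; a further 180 s read after EC20 dopamine flagged potentiators.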

For experiment [12] the target is unchanged. Description: HTS Assay for Allosteric Agonists of the Human D1 Dopamine Receptor: Primary Screen for Potentiators (AID 488982). Also: 0% is about no effect. As to conditions: HEK293 T-REx D1 inducible cells, calcium flux, kinetic fluorescence; series mostly up to 8.37 µM. Summed up: as §1
(In general: A change in cytosolic calcium serves as a functional read-out for many receptors and channels.)

Experiment [13] shares this target. Nature of the experiment: HTS Assay for Allosteric Agonists of the Human D1 Dopamine Receptor: Primary Screen for Antagonists (AID 488983).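 Also: calcium flux response to an EC80 dopamine challenge measured with no-wash dye; % is scaled to controls: 0 for no effect and ±100 for the full control effect; nearly all actives have a fitted effect of over 65% in size.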 The conditions noted are these: D1 receptor cell assay, antagonist mode, qHTS titration; series mostly up to 41.8 µM. The procedure, abridged: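 Tetracycline-induced HEK293 T-REx D1 line, force-coupled to calcium flux, read with no-wash calcium dye. Compound added after 10 s baseline, read 180 s for agonism, then EC80 dopamine added and read a further 180 s.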

In experiment [14] the target is ATPase family AAA domain-containing protein 5 (Homo sapiens) (UniProt Q96QE3). Description: Validation screen for small molecules that inhibit ELG1-dependent DNA repair in human embryonic kidney (HEK293T) cells expressing luciferase-tagged ELG1 (AID 493107).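 Also: cells co-treated with the DNA-damaging agent 5-fluorouridine alongside compound; % is scaled to controls: 0 for no effect and ±100 for the full control effect; inhibitors lower the ELG1-luciferase luminescence signal; nearly all actives have a fitted effect of over 70% in size.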 The conditions noted are these: HEK293T ELG1-luciferase level, luminescence, 5-fluorouridine co-treatment, 16 h; series mostly up to 46.1 µM. The procedure, abridged: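 HEK293T cells expressing luciferase-tagged ELG1, 2,000 per well, treated with 5-fluorouridine plus compound for 16 h at 37 C. ONE-Glo luminescence after 30 min at room temperature reports ELG1 reporter level.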

The target in experiment [15] is ATP-dependent 6-phosphofructokinase (Trypanosoma brucei brucei) (UniProt O15648). Nature of the experiment: qHTS Assay to Find Inhibitors of T. brucei phosphofructokinase: hit validation (AID 492961).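 Also: luminescence reports ADP formed as PFK phosphorylates fructose-6-phosphate with ATP; % is scaled to controls: 0 for no effect and ±100 for the full control effect.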 The conditions noted are these: T. brucei PFK, ADP-Glo luminescence; series mostly up to 51.4 µM. Summed up: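 Percent activity derived from corrected luminescence, normalized between 0x and 1x enzyme controls, then fitted to concentration-response curves. Conditions: 1.25 nM PFK, 0.1 mM ATP, 0.5 mM F6P, 45 min RT.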

A short description of experiment [16]: Quantitative high throughput screen for delayed death inhibitors of the malarial parasite plastid, 96 hour incubation (AID 488745). Also: % is scaled to controls: 0 for no effect and ±100 for the full control effect; nearly all actives have a fitted effect of over 70% in size. The conditions noted are these: Plasmodium falciparum growth; series mostly up to 28.7 µM. Summed up:
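Luciferase-expressing P. falciparum in erythrocytes (2% hematocrit, 0.1% parasitemia) incubated with compound for 96 h at 37 C, 5% CO2, in RPMI 1640 with 0.5% Albumax. Growth inhibition read as decreased luminescence.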

Experiment [17] can be described thus: Quantitative high throughput screen for delayed death inhibitors of the malarial parasite plastid, 48 hour incubation (AID 488752). Also: % is scaled to controls: 0 for no effect and ±100 for the full control effect; nearly all actives have a fitted effect of over 65% in size. The conditions noted are these: Plasmodium falciparum growth; series mostly up to 28.7 µM. Summed up:
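Erythrocytes infected with firefly luciferase-expressing P. falciparum (2% hematocrit, 0.1% parasitemia) cultured with compound for 48 h at 37 C, 5% CO2, in RPMI 1640/0.5% Albumax. Growth inhibition read as loss of luminescence.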

The target of experiment [18] is Transient receptor potential cation channel subfamily V member 1 (Homo sapiens) (UniProt Q8NER1). Nature of the experiment: HTS Assay for Compounds that Act as Enhancers of the Vanilloid Receptor 1 (AID 488979). Also: 0% is about no effect. The conditions noted are these: TRPV1-expressing cells, enhancer of channel activity, stimulated with capsaicin at EC20; series mostly up to 41.7 µM. Summed up:
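TRPV1-expressing cells loaded with Fluo-8 calcium dye; compounds added and calcium influx read kinetically for 3 min (agonist phase), then capsaicin at EC20 added and read 2 min more for enhancement. Fluorescence ex 480/em 520 nm.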

The target of experiment [19] is Thyrotropin receptor (Homo sapiens) (UniProt P16473). Nature of the experiment: qHTS Assay for Antagonists of the Thyroid Stimulating Hormone Receptor (AID 488980). Also: 0% is about no effect. As to conditions: TSHR-expressing cells, cAMP antagonist read-out; series mostly up to 57.5 µM. Summed up: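 Readout is cAMP by HTRF competition between cellular cAMP and cAMP-d2 for a cryptate-labelled antibody. Antagonism was assessed in TSHR-transfected HEK293 cells stimulated with 4 nM TSH (EC80, final) in the presence of RO 20-1724.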

Experiment [20] deals with Thyrotropin-releasing hormone receptor (Homo sapiens) (UniProt P34981). Description: qHTS for Small Molecule Agonists and Allosteric Enhancers of Human TRH Receptor: Validation Screen for Agonists (AID 493127;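 active = calcium activation more than 3 SD above the typical response in the agonist read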; also: 0% is about no effect). The conditions noted are these: TRH receptor agonist cell assay; at 2 µM; stronger effect = higher value. Summed up: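 TRHR cells loaded with fluo-8 calcium dye; FDSS kinetic fluorescence (Ex 480/Em 530) read at 1 s/cycle after 23 nL compound addition. Agonist-mode calcium response recorded before the 10 nM TRH (EC20) addition.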

Records with an inconclusive call do not appear. Active and inactive are the calls of the source. Unless noted, calls follow the shape of the dose curve; as a rule, active = well fitted curve in the direction sought with a large enough effect; inconclusive = small, poorly fitted or top-dose-only effect, or another doubt; inactive = no such curve, though single readings can be large; an effect the other way counts as inactive or inconclusive.

Chain of D(1A) dopamine receptor (Homo sapiens) (P21728 whole entry, looked up): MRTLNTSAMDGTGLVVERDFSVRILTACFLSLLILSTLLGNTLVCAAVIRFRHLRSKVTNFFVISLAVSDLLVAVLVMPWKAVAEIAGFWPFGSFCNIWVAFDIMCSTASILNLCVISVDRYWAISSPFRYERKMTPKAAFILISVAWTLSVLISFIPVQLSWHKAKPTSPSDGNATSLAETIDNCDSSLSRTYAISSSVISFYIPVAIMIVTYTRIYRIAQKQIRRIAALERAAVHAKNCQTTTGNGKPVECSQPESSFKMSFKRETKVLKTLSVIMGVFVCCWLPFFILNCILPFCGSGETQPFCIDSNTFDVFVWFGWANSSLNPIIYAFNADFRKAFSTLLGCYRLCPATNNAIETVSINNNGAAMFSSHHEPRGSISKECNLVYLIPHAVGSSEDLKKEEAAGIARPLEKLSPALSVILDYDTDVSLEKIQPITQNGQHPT
Chain of ATP-dependent 6-phosphofructokinase (Trypanosoma brucei brucei) (O15648 whole entry, looked up): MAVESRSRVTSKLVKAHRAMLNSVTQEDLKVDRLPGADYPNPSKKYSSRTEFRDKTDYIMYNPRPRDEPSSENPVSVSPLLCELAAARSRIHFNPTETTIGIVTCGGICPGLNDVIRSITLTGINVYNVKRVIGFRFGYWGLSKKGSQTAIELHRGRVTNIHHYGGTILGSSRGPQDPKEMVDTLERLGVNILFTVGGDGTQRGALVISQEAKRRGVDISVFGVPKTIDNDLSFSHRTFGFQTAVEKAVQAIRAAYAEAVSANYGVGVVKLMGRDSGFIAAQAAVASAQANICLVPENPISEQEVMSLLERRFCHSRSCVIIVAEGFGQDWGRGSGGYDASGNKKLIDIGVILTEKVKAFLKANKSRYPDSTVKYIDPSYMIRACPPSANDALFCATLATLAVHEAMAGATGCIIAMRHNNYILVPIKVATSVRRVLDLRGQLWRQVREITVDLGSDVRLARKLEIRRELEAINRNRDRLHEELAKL
Chain of Thioredoxin reductase 1, cytoplasmic (Rattus norvegicus) (O89049 whole entry, looked up): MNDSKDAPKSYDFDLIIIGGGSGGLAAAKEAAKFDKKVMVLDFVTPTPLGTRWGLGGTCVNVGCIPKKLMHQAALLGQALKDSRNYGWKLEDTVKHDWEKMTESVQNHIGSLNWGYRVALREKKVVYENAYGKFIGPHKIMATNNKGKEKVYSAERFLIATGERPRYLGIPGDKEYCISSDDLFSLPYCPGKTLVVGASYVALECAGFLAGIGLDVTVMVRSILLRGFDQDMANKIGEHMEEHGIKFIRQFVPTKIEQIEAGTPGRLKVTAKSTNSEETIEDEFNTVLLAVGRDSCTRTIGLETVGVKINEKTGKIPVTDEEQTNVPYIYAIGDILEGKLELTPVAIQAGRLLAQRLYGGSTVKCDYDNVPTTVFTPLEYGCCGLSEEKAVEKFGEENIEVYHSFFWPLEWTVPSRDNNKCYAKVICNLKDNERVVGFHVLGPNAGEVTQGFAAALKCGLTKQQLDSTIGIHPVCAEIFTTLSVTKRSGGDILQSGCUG
Chain of M-phase phosphoprotein 8 (Homo sapiens) (Q99549 whole entry, looked up): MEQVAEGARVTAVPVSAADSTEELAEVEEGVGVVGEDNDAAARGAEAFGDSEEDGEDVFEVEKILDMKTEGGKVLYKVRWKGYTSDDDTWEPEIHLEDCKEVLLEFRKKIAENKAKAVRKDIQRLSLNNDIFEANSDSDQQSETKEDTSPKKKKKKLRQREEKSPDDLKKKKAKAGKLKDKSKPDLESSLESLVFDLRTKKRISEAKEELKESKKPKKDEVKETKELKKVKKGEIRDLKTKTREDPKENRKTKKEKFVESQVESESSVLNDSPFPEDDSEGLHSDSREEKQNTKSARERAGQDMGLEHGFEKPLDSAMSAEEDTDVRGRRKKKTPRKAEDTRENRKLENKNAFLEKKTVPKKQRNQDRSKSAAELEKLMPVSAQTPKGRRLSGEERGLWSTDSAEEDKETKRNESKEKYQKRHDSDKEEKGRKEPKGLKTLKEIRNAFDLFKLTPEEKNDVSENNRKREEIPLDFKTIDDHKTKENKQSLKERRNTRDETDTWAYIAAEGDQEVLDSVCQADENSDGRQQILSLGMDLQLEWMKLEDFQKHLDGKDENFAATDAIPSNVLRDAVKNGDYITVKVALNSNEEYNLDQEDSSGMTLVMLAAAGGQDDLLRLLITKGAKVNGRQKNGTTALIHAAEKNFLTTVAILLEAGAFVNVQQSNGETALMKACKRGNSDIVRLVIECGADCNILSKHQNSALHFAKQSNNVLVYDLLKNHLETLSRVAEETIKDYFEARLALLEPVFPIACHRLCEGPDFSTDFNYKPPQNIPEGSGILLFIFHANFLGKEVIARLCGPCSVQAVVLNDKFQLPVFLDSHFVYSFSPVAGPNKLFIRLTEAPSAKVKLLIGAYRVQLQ
Chain of Chromobox protein homolog 1 (Homo sapiens) (P83916 whole entry, looked up): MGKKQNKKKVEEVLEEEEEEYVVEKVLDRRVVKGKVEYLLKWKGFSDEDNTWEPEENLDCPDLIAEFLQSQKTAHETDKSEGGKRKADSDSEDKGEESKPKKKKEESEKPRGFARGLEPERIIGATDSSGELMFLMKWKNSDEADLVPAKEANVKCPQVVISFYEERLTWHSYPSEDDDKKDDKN
Chain of Flap endonuclease 1 (Homo sapiens) (P39748 whole entry, looked up): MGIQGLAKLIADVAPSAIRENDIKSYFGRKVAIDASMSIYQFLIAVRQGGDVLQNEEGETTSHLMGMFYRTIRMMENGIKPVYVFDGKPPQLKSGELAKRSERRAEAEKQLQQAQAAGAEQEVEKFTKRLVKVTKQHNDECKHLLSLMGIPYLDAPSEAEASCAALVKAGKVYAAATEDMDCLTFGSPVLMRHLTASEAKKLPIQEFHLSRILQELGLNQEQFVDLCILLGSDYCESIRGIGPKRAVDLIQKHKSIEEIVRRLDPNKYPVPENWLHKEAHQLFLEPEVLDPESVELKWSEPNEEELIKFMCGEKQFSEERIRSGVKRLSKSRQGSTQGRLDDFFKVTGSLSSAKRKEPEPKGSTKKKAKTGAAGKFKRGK
Chain of Beta-2 adrenergic receptor (Homo sapiens) (P07550 whole entry, looked up): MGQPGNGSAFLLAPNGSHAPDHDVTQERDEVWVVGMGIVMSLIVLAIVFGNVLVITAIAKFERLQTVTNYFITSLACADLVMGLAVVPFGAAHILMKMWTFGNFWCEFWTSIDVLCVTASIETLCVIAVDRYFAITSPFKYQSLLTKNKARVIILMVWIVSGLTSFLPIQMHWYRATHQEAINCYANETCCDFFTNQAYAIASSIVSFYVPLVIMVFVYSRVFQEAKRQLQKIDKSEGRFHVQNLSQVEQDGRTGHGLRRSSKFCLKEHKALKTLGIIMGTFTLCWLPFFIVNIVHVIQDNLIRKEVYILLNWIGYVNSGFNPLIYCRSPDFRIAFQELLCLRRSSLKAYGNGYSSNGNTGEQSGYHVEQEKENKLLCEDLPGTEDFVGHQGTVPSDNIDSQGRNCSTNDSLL
Chain of Tumor susceptibility gene 101 protein (Homo sapiens) (Q99816 whole entry, looked up, the tested form may be a part): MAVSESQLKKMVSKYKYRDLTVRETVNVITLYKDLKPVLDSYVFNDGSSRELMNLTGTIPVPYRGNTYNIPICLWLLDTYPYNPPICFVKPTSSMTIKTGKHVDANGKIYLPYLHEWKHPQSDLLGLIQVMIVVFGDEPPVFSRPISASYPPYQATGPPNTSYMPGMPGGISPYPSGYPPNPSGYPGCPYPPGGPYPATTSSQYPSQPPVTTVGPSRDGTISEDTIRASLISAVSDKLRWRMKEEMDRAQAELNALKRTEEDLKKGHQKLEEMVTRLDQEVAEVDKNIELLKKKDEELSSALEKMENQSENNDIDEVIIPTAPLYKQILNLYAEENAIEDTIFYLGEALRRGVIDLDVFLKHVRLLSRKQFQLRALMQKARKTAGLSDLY
Chain of Methanococcus maripaludis chaperonin (MmCpn) (Q6LX38 1-543): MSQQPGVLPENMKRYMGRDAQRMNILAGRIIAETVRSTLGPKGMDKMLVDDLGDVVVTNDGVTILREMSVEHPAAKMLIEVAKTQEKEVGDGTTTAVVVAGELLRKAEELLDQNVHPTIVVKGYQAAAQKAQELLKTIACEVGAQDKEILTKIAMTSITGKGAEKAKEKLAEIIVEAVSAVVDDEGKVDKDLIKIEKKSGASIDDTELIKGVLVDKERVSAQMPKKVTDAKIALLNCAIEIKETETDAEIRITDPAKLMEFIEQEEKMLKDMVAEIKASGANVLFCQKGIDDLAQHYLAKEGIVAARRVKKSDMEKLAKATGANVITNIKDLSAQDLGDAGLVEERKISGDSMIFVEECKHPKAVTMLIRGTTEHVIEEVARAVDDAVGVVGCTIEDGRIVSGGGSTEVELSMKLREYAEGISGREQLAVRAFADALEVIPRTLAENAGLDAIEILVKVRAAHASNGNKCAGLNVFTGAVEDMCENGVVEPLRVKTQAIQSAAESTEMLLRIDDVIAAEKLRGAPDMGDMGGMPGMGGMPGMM
Chain of Thyrotropin-releasing hormone receptor (Homo sapiens) (P34981 whole entry, looked up): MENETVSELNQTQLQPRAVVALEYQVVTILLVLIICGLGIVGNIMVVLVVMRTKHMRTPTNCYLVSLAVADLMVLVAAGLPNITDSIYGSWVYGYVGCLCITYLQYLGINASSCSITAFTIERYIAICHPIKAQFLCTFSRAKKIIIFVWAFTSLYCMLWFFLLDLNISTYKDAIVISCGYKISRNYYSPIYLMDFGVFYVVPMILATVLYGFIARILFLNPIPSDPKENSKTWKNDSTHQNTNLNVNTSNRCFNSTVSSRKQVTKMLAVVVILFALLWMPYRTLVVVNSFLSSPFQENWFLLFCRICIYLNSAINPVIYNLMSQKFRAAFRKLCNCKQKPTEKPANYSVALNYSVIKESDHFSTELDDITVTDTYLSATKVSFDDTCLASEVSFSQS

`C[C@H]1O[C@@H](n2cc(F)c(=O)[nH]c2=O)[C@H](O)[C@H]1O`: the outcome in experiment [1], in experiment [2], in experiment [3], in experiment [4], in [5] and in experiment [6] was inactive. For the same compound, the compound was classed as inactive in [7], in experiment [8], in experiment [9], in [10], in experiment [11] and in experiment [12]. For the same compound, the call in [13] and in [14] was inactive.
Consider `O=C(O)c1nc(=O)[nH]c(=O)[nH]1`, for which, in experiment [15], the compound was classed as inactive.
For `CCNC(=O)[C@H]1O[C@@H](n2cnc3c(N)nc(NCCc4ccc(CCC(=O)O)cc4)nc32)[C@H](O)[C@H]1O`, the compound was classed as inactive in [16], in [17], in experiment [8], in [18] and in [19]. Moreover, the activation in [20] is 0.188% (inactive).
For `N#CC(c1ccc(Cl)cc1)c1c(Cl)cc(-n2ncc(=O)[nH]c2=O)cc1Cl` (configuration not stated), in [15], the compound was called inactive.
`NCC1CCC(C(=O)O)CC1` (configuration not stated): the result in experiment [15] was inactive.
The same measure, in the same setting: in the case of `O=C1C(CCC(O)c2ccc(F)cc2)C(c2ccc(O)cc2)N1c1ccc(F)cc1` (configuration not stated) it was “inactive”.
Still for that read-out and setting: the value for `N#Cc1c(N(CC(=O)O)CC(=O)O)sc(C(=O)O)c1CC(=O)O` was “inactive”; that for `Clc1ccc(COC(Cn2ccnc2)c2ccc(Cl)cc2Cl)c(Cl)c1` (configuration not stated) was “inactive”.
On the same count and under the same terms, in the case of `CC(C)CN(C[C@@H](O)[C@H](Cc1ccccc1)NC(=O)O[C@H]1CO[C@H]2OCC[C@H]21)S(=O)(=O)c1ccc(N)cc1` it was “inactive”; in that of `COc1cc2c(cc1OC)CC(=O)N(CCCN(C)C[C@H]1Cc3cc(OC)c(OC)cc31)CC2`, “inactive”.
Take `COc1ccnc(CS(=O)c2nc3ccc(OC(F)F)cc3[nH]2)c1OC` (configuration not stated): in [15], the compound was called inactive.
The same measure, in the same setting: the value for `NS(=O)(=O)c1cc(Cl)c(Cl)c(S(N)(=O)=O)c1` was “inactive”; that for `COc1c(C)c2c(c(O)c1CC=C(C)CCC(=O)OCCN1CCOCC1)C(=O)OC2` was “inactive”; that for `CS(=O)(=O)c1ccc(C2=C(c3ccccc3)C(=O)OC2)cc1` was “inactive”.
Same read-out and setting: the value for `CN1CC(=O)N2C(Cc3c([nH]c4ccccc34)[C@H]2c2ccc3c(c2)OCO3)C1=O` (some centres not stated) was “inactive”.
Consider `C=CCc1cccc(C=NNC(=O)CN2CCN(Cc3ccccc3)CC2)c1O`, for which the compound was called inactive in [1], in experiment [2], in [3], in experiment [4], in experiment [5] and in experiment [6]. Besides, the compound was classed as inactive in experiment [7], in experiment [8], in experiment [9], in experiment [10], in experiment [11] and in [12]. Further, the call in [13] was inactive.
`CN1CCN2c3ncccc3Cc3ccccc3C2C1` (configuration not stated): the result in [15] was inactive.

(Values after PubChem BioAssay (NCATS).)
